Data on 14 compounds can be found in PubChem BioAssay.

Experiment [1] in a line: inhibitors of TNFa-induced NFkB p65 translocation, primary screen, imaging, HUVEC, MLSMR starter and 10KST1 sets (AID 438;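 active = inhibition above 20% together with a positive visual image hit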;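 note: compound added about 3h40 before a 20 min TNFalpha stimulation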;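 for inhibition: signal is the nuclear over cytoplasmic p65 intensity ratio per well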). The settings on record: HUVEC TNFa-induced p65 nuclear translocation; cell count: measured here: nuclei count (cytotoxicity indicator), at 2.08 µM; inhibition: at 2 µM, stronger effect = higher value, 0% TNFa-plus-vehicle, 100% no-TNFa wells.
Experiment [2] in a line: inhibitors of mutant huntingtin aggregation, primary screen, imaging, exon1htt(103Q)mCFP cells, high-content imaging (AID 483;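 active = visual image review flags a hit and inhibition of aggregation exceeds 20%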;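 note: compound exposure lasted 3 days before fixation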;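 for nuclei count: percent of the per-plate median nuclei count of sample wells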). Conditions: exon1htt(103Q)mCFP cell line, aggregate imaging, at 2 µM; inhibition of aggregation: stronger effect = higher value; nuclei count: measured here: cell count, toxicity.
A short description of experiment [3]: inhibitors of E-selectin induction by TNFa, primary screen, imaging, HUVEC, immunofluorescence, MLSMR starter and 10KST1 sets (AID 487;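 active = visually confirmed hit in the image check and inhibition above 20%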;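 for inhibition: signal is fraction of cell area covered by stained E-selectin grains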;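 for nuclei count: 100% = median nuclei count of all wells on the same plate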). Conditions: HUVEC TNFalpha-induced E-selectin immunofluorescence imaging, at 2 µM; inhibition: stronger effect = higher value; nuclei count: measured here: cell number, toxicity.
Experiment [4] addresses Voltage-gated potassium channel subunit beta-2 (Rattus norvegicus) (UniProt P62483). Description: KvBeta enzyme negative modulators, primary screen, biochemical, NADPH fluorescence (AID 622;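 active = fluorescence slope higher than the sample average by over 3 SD, cut at about -0.22 in these data, passing the limit was not always enough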;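 note: slope of raw intensity against log time taken from 70 to 1610 s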). Conditions: recombinant KvBeta, 4-cyanobenzaldehyde reduction, at 10 µM, stronger effect = higher value.
Experiment [5] shares this target. Description: KvBeta positive modulators, primary screen, biochemical, NADPH fluorescence (AID 623;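 active = NADPH fluorescence slope more negative than the mean of all samples by about 3 SD, 99.7% confidence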;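 note: fluorescence intensity change per second fitted from 20 to 320 s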). Conditions: Recombinant KvBeta, NADPH fluorescence decrease slope, 10 min; at 10 µM; stronger effect = lower value.
In experiment [6] the target is Alpha-2C adrenergic receptor (Homo sapiens) (UniProt P18825). In words: modulators of alpha2C/GIRK thallium flux, primary screen, cell-based, HEK293 alpha2C/GIRK1/2 (AID 624;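 active = fluorescence slope after compound addition differing from the mean of all screened samples at 99.7% confidence, in either direction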;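 note: slope of fluorescence ratio to pre-addition baseline per second over 15 to 24 s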). The settings on record: thallium flux BTC fluorescence, at 10 µM, actives lie on both sides.
Chain of Alpha-2C adrenergic receptor (Homo sapiens) (P18825 whole entry, looked up): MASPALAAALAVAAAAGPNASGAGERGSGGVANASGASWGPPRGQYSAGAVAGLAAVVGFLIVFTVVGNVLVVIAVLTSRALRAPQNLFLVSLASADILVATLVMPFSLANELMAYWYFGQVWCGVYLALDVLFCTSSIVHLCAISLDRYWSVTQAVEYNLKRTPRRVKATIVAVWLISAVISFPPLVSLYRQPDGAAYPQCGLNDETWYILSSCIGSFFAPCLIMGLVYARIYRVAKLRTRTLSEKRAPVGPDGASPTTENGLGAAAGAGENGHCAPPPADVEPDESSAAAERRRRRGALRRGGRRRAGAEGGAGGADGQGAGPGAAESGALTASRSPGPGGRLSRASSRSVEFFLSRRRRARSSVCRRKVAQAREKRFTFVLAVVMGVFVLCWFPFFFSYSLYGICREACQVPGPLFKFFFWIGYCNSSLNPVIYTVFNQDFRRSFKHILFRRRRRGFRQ
Experiment [7] is described as follows: inhibitors of Sendai virus-induced IRF3 signaling, primary screen, TLR/RLR signaling modifier project, cell-based, Sendai virus stimulus, luciferase, 10K MLSCN set (AID 602276;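 active = inhibition at or above 50% at 10 µM; inactive = inhibition below 50%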;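 note: firefly luciferase from ISG56 promoter only with Renilla not read in this screen; 0% = Sendai virus plus DMSO and 100% = medium plus DMSO without virus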). Conditions: HEK293 RL24 IRF3 luciferase reporter, at 10 µM, stronger effect = higher value.
The nature of experiment [8]: inhibitors of poly I:C-induced TLR3 signaling, primary screen, cell-based, poly I:C stimulus, luciferase, 10K MLSCN set (AID 602277). The settings on record: HEK293-TLR3 RL24 IRF3 luciferase reporter, at 10 µM, stronger effect = higher value. (In general: A reporter such as luciferase makes a cellular process visible.)

The structures appear in SMILES notation. Calls of active or inactive are those of the source.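 Rule for the calls, unless noted: active = inhibition of the reporter signal at or above 50%; inactive = inhibition below 50%.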

Chain of Voltage-gated potassium channel subunit beta-2 (Rattus norvegicus) (P62483 whole entry, looked up): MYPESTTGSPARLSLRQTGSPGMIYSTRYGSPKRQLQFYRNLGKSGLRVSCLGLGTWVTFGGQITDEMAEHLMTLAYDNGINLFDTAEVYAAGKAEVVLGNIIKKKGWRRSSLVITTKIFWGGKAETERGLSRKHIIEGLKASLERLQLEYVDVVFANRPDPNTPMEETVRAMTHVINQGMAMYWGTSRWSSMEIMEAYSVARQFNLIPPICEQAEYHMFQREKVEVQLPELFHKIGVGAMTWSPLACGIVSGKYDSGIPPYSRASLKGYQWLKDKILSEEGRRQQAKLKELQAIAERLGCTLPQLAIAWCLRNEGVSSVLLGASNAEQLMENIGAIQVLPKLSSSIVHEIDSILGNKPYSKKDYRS

For the compound `CCC(=O)Nc1cc2nn(-c3ccccc3)nc2cc1Cl`, in experiment [1], the cell count is 442. Moreover, the inhibition in experiment [1] was -2.1% (inactive); in experiment [3] it was -94.2% (inactive); in experiment [7] it was -10.5% (inactive); in experiment [8], -46.9% (inactive). Further, the inhibition of aggregation in experiment [2] was 7.1% (inactive). Also, the results for the nuclei count in experiment [2] and in experiment [3] were 105% and 255%, respectively. Moreover, the fluorescence slope in experiment [4] is -0.413 (inactive). For the same compound, in experiment [5], the NADPH fluorescence slope was -5.9e-07 (inactive). Besides, in experiment [6], the slope is 0.00584 (inactive).

For the compound `CCOc1ccc(S(=O)(=O)NCC2CCCO2)c2cccnc12` (centres undefined), in experiment [1], the cell count turned out to be 365. Further, the inhibition in experiment [1] is -1.7% (inactive); in experiment [3], 36.8% (inactive); in experiment [7], 17.5% (inactive); in experiment [8] it was 21.3% (inactive). The inhibition of aggregation in experiment [2] was -30.7% (inactive). Further, the nuclei count in experiment [2] is 104%; in experiment [3] it was 105%. Further, in experiment [4], the fluorescence slope is -0.497 (inactive). In experiment [5], the NADPH fluorescence slope is 8e-05 (inactive). In experiment [6], the slope is 0.00707 (inactive).

Turning to `Cc1cc(C(=O)Nc2nc3c(s2)CCCC3)cs1`, in experiment [1], the cell count is 347. Also, the inhibition was 7.6% (inactive) in experiment [1], -6.3% (inactive) in experiment [3], -47% (inactive) in experiment [7] and -131% (inactive) in experiment [8]. For the same compound, the inhibition of aggregation in experiment [2] was -12.3% (inactive). Besides, the nuclei count came out at 111% in experiment [2] and 107% in experiment [3]. Besides, in experiment [4], the fluorescence slope was -0.532 (inactive). Moreover, the NADPH fluorescence slope in experiment [5] was 1.1e-05 (inactive). Besides, in experiment [6], the slope was 0.00523 (inactive).

As to `Cn1c(SCc2nc3ccccc3c(=O)[nH]2)nnc1-c1ccco1`, the cell count in experiment [1] was 748. In addition, the inhibition in experiment [1] is 0% (inactive); in experiment [3], -141% (inactive); in experiment [7], -0.0213% (inactive); in experiment [8], 25.9% (inactive). For the same compound, the inhibition of aggregation in experiment [2] was 11.8% (inactive). Besides, the nuclei count in experiment [2] was 104%; in experiment [3], 131%. Also, in experiment [4], the fluorescence slope is -0.496 (inactive). In addition, the NADPH fluorescence slope in experiment [5] was -6.5e-06 (inactive). The slope in experiment [6] is 0.00622 (inactive).

In the case of `COC(=O)c1sc(N2C(=O)C(O)=C(C(=O)c3ccc(C)o3)C2c2ccc(F)cc2)nc1C` (centres undefined), in experiment [1], the cell count came out at 325. Moreover, the inhibition in experiment [1] was 3% (inactive); in experiment [3], 35.1% (inactive); in experiment [7], 18.3% (inactive); in experiment [8], 4.43% (inactive). Further, the inhibition of aggregation in experiment [2] was 10.4% (inactive). Moreover, the values for the nuclei count in experiment [2] and in experiment [3] were 96.6% and 109%, respectively. Moreover, the fluorescence slope in experiment [4] is -0.419 (inactive). The NADPH fluorescence slope in experiment [5] is -5.6e-05 (inactive). Also, in experiment [6], the slope is 0.0054 (inactive).

On to `CN(C)S(=O)(=O)c1ccc(C(=O)NCc2cccs2)cc1`, for which the cell count in experiment [1] amounted to 436. For the same compound, the inhibition in experiment [1] is 4.7% (inactive); in experiment [3] it was 15.4% (inactive); in experiment [7], 3.68% (inactive); in experiment [8], 3.16% (inactive). In addition, in experiment [2], the inhibition of aggregation was 6.5% (inactive). Further, the values for the nuclei count in experiment [2] and in experiment [3] were 105% and 125%, respectively. The fluorescence slope in experiment [4] was -0.611 (inactive). The NADPH fluorescence slope in experiment [5] is -2.1e-05 (inactive). Also, in experiment [6], the slope is 0.00652 (inactive).

Consider `S=c1[nH]ncn1-c1ccccn1`, for which the cell count in experiment [1] is 681. Also, the inhibition in experiment [1] was -11% (inactive); in experiment [3], -40.7% (inactive); in experiment [7], 1.29% (inactive); in experiment [8] it was 8.61% (inactive). In addition, the inhibition of aggregation in experiment [2] was -25.8% (inactive). The figures for the nuclei count in experiment [2] and in experiment [3] were 114% and 109%, respectively. For the same compound, the fluorescence slope in experiment [4] is -0.41 (inactive). The NADPH fluorescence slope in experiment [5] was -3.7e-05 (inactive). Besides, in experiment [6], the slope is 0.00408 (inactive).

Turning to `CCOC(=O)C1CCCN(C(=O)c2ccc(CS(=O)(=O)c3ccc(Br)cc3)o2)C1` (centres undefined), the cell count in experiment [1] turned out to be 509. The inhibition was -3% (inactive) in experiment [1], -61.3% (inactive) in experiment [3], 4.84% (inactive) in experiment [7] and 25.8% (inactive) in experiment [8]. For the same compound, the inhibition of aggregation in experiment [2] is -0.5% (inactive). For the same compound, the results for the nuclei count in experiment [2] and in experiment [3] were 108% and 111%, respectively. In addition, in experiment [4], the fluorescence slope was -0.422 (inactive). In addition, the NADPH fluorescence slope in experiment [5] is -7.7e-05 (inactive). In addition, the slope in experiment [6] was 0.00523 (inactive).

Regarding `N#CCCN(C(=O)Nc1ccc(Cl)cc1)c1ccccc1`, the cell count in experiment [1] turned out to be 355. In addition, the inhibition is -2.1% (inactive) in experiment [1], -15.7% (inactive) in experiment [3], -5.26% (inactive) in experiment [7] and -52.7% (inactive) in experiment [8]. The inhibition of aggregation in experiment [2] is -8.5% (inactive). Moreover, the nuclei count was 98.6% in experiment [2] and 99.7% in experiment [3]. Moreover, the fluorescence slope in experiment [4] is -0.632 (inactive). For the same compound, the NADPH fluorescence slope in experiment [5] is 2.2e-05 (inactive). Further, in experiment [6], the slope is 0.00361 (inactive).

As to `C=CCSc1n[nH]c(-c2ccc(OC)cc2)n1`, the cell count in experiment [1] amounted to 244. Further, the inhibition in experiment [1] was 17.3% (inactive); in experiment [3] it was -73.2% (inactive); in experiment [7] it was -90.7% (inactive); in experiment [8], -168% (inactive). Besides, the inhibition of aggregation in experiment [2] was -8.3% (inactive). Further, the values for the nuclei count in experiment [2] and in experiment [3] were 89.5% and 103%, respectively. Further, the fluorescence slope in experiment [4] was -0.417 (inactive). For the same compound, in experiment [5], the NADPH fluorescence slope was -9.3e-05 (inactive). The slope in experiment [6] was 0.00611 (inactive).

On to `COCCn1nnnc1C(c1ccccc1OC)N1CCc2ccccc2C1` (centres undefined), for which, in experiment [1], the cell count came out at 511. Moreover, the inhibition in experiment [1] was -3.6% (inactive); in experiment [3], -89.6% (inactive); in experiment [7] it was 16.5% (inactive); in experiment [8], 32.8% (inactive). Also, the inhibition of aggregation in experiment [2] was 37.6% (inactive). The results for the nuclei count in experiment [2] and in experiment [3] were 105% and 96.1%, respectively. In experiment [4], the fluorescence slope was -0.322 (inactive). Moreover, the NADPH fluorescence slope in experiment [5] was -5e-05 (inactive). For the same compound, in experiment [6], the slope was 0.00407 (inactive).

For the compound `CN(c1ccccc1)S(=O)(=O)c1ccc(C(=O)OCC(=O)N2CCOCC2)cc1`, in experiment [1], the cell count turned out to be 420. Further, the inhibition in experiment [1] was -5.7% (inactive); in experiment [3] it was 0.3% (inactive); in experiment [7], 11.4% (inactive); in experiment [8], 22% (inactive). Besides, in experiment [2], the inhibition of aggregation is 8.2% (inactive). For the same compound, the nuclei count in experiment [2] worked out at 92.9%; in experiment [3], 105%. For the same compound, in experiment [4], the fluorescence slope is -0.583 (inactive). In experiment [5], the NADPH fluorescence slope is -6.4e-05 (inactive). Also, the slope in experiment [6] is 0.00565 (inactive).

For the compound `N#C/C(=C(/O)COC(=O)CCC1CCCCC1)c1nc2ccccc2[nH]1`, the cell count in experiment [1] is 317. Also, the inhibition in experiment [1] was -3.4% (inactive); in experiment [3], -3.3% (inactive); in experiment [7] it was 16.8% (inactive); in experiment [8], 24.8% (inactive). For the same compound, the inhibition of aggregation in experiment [2] is -9.2% (inactive). Also, the nuclei count in experiment [2] worked out at 120%; in experiment [3], 113%. For the same compound, in experiment [4], the fluorescence slope was -0.595 (inactive). The NADPH fluorescence slope in experiment [5] was -3.2e-05 (inactive). Further, in experiment [6], the slope is 0.0028 (inactive).

Consider `Cn1c(=O)[nH]c(=O)c2c1nc(CN1CCN(c3cccc(Cl)c3)CC1)n2CCc1ccccc1`, for which, in experiment [1], the cell count amounted to 683. The inhibition in experiment [1] is -9.7% (inactive); in experiment [3] it was -90.8% (inactive); in experiment [7], -13.9% (inactive); in experiment [8] it was -0.338% (inactive). The inhibition of aggregation in experiment [2] was 6.6% (inactive). Moreover, the nuclei count in experiment [2] is 107%; in experiment [3], 87.9%. Besides, the fluorescence slope in experiment [4] was -0.587 (inactive). In addition, in experiment [5], the NADPH fluorescence slope was 8.1e-06 (inactive). The slope in experiment [6] was 0.00654 (inactive).

Broadly, the inhibition is the drop in the measured response relative to a control, in per cent.
